Reference: PubChem BioAssay
The source made the active and inactive calls.

Columns and labels:
[1] = small molecules captured by biotinylated probe aFSTL3 – biochemical, small-molecule microarray, fluorescence 635/667, stem cell growth factor project, primary screen (AID 1064); conditions: higher = more signal;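 further: measures binding of the biotinylated anti-FSTL3 antibody to printed compounds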
[2] = binders from COS7 lysate, DM2A8 probe, primary screen, torsin A project, cell lysate, small-molecule microarray, fluorescence 635/667 (AID 1065); conditions: higher = more signal, COS7 lysate expressing mutant human TOR1A
[3] = small molecules captured by biotinylated probe aFGF2 – biochemical, small-molecule microarray, fluorescence 635/667, stem cell growth factor project, primary screen (AID 1067); conditions: higher = more signal;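 further: measures binding of biotinylated aFGF2 protein to printed compounds on slides; z-score merges feature fluorescence and signal-to-noise across triplicate slides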
[4] = small molecules captured by biotinylated probe aFGF10 – biochemical, small-molecule microarray, fluorescence 635/667, stem cell growth factor project, primary screen (AID 1071); conditions: higher = more signal;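 further: score merges 667 nm spot intensity and signal to noise from triplicate slides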
[5] = molecular target: Neurogenic locus notch homolog protein 2 (Homo sapiens) (UniProt Q04721); assay: small molecules binding Notch2 protein – biochemical, small-molecule microarray, 635 nm fluorescence, stem cell growth factors, primary screen (AID 1073); conditions: higher = more signal
Neurogenic locus notch homolog protein 2 (Homo sapiens), sequence (Q04721 whole entry, looked up, canonical isoform): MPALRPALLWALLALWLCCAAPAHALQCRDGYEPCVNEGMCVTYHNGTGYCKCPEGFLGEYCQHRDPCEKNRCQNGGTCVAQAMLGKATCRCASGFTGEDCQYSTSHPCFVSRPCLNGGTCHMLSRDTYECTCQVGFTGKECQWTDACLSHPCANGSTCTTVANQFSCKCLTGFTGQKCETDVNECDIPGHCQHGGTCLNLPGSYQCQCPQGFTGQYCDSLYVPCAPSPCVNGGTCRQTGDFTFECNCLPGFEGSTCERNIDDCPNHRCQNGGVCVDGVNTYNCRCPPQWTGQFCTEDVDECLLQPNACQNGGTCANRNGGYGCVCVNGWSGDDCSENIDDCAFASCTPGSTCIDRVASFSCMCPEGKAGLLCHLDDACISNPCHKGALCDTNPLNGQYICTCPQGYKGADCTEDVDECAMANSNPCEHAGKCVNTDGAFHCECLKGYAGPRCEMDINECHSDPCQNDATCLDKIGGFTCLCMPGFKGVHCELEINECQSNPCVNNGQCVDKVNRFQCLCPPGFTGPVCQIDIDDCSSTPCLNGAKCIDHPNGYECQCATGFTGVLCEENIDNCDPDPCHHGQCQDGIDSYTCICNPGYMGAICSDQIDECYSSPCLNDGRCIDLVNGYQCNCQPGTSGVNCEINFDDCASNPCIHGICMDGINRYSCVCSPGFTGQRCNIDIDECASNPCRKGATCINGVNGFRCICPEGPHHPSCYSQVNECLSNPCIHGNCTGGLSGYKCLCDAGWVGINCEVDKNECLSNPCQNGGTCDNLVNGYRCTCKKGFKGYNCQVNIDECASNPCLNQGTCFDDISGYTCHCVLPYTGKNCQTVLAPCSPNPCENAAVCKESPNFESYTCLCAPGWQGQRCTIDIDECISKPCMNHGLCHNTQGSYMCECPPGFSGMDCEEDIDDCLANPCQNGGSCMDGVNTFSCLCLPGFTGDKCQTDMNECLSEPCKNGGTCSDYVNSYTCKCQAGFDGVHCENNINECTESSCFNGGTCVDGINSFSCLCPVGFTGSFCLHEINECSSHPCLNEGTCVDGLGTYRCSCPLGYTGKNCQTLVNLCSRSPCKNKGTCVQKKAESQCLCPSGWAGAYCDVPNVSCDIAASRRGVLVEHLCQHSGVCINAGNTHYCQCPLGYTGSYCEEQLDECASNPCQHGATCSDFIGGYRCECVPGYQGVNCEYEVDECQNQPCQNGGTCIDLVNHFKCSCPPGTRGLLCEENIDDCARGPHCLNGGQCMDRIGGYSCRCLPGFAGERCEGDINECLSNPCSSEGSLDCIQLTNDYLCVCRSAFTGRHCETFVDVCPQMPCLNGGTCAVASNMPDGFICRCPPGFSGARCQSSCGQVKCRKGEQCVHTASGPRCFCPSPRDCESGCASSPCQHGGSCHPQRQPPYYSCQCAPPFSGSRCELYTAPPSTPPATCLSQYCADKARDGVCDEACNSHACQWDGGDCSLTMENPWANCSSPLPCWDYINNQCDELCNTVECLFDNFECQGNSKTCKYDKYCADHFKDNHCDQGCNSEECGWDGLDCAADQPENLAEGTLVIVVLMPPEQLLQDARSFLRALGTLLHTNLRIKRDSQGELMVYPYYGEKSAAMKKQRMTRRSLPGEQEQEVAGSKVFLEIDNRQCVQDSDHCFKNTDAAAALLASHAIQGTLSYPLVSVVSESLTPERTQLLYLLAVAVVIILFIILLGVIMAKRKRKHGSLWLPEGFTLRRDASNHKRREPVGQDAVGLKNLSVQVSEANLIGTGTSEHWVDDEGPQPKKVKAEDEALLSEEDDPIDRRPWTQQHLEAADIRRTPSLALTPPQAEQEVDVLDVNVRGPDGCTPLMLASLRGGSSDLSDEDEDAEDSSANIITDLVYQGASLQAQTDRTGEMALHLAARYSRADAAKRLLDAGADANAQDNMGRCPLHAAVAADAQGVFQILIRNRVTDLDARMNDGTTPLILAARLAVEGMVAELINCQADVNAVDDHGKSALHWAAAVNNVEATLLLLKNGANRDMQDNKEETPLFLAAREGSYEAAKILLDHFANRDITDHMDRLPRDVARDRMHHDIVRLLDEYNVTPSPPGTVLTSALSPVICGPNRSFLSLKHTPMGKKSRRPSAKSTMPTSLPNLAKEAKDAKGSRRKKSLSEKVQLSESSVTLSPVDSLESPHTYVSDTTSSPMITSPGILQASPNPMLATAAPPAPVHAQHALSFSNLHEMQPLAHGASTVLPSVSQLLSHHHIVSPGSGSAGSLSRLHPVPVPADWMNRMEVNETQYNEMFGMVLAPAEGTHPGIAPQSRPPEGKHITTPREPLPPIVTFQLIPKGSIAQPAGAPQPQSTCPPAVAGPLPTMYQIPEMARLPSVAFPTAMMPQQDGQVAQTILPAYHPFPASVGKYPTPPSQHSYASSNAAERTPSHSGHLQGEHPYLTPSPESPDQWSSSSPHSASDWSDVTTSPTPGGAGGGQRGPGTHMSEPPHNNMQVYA

[6] = molecular target: Pro-neuregulin-1, membrane-bound isoform (Homo sapiens) (UniProt Q02297); assay: small molecules binding neuregulin-1 protein – biochemical, small-molecule microarray, fluorescence 635/667, psychiatric disease protein project, primary screen (AID 1075); conditions: NRG1 binding, 635 nm fluorescence, higher = more signal;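 further: score combines 667 nm spot fluorescence with signal to noise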
Pro-neuregulin-1, membrane-bound isoform (Homo sapiens), sequence (Q02297 whole entry, looked up, the tested form may be a part, canonical isoform): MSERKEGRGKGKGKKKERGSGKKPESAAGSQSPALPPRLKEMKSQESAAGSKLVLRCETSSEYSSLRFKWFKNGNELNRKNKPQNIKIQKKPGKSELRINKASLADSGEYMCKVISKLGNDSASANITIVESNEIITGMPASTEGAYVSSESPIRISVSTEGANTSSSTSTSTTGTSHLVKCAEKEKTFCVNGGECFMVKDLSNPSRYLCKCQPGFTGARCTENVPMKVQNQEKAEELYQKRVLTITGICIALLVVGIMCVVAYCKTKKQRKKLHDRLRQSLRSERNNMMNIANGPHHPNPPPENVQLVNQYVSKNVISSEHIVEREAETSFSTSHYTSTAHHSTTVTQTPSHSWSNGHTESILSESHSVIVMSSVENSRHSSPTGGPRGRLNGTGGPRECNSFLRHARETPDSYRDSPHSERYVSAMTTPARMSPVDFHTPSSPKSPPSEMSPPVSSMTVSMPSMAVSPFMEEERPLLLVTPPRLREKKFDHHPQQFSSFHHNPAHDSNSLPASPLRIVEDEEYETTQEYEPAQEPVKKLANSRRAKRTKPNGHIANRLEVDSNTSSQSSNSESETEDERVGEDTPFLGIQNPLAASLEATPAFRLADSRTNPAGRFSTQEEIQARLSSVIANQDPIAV

[7] = test system: Neuregulin-1 EGF-like domain; assay: small molecules binding NRG1 EGF domain – biochemical, small-molecule microarray, 635 nm fluorescence, primary screen (AID 1081); conditions: higher = more signal;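 further: binding of the protein to compounds printed on small-molecule microarray slides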
[8] = FRG1 expression reporter modulators in myotubes – cell-based, C2C12 myotubes, firefly/Renilla luciferase, luminescence, FRG1 inhibition for FSHD, primary screen (AID 1084); conditions: FRG1 promoter luciferase, higher = more signal, called active from +8 up or from −8 down
[9] = small molecules captured by biotinylated probe aFST – biochemical, small-molecule microarray, fluorescence 635/667, stem cell growth factor project, primary screen (AID 1086); conditions: higher = more signal;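 further: score merges 667 nm fluorescence with signal-to-noise of each printed compound spot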
[10] = binders of probe aHhip on microarray, primary screen, stem cell growth factor project, biochemical, small-molecule microarray, fluorescence 635/667 (AID 1087); conditions: higher = more signal;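 further: score merges spot fluorescence at 667nm with spot signal to noise ratio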
[11] = test system: PRMT1 (protein arginine N-methyltransferase 1); assay: small molecules binding arginine methyltransferase PRMT1 – biochemical, small-molecule microarray, 635 nm fluorescence, primary screen (AID 1088); conditions: higher = more signal;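 further: binding of Prmt1 protein to compounds spotted on small-molecule microarray slides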
[12] = growth effects on S. cerevisiae YJM789 – YJM789 clinical isolate, OD600, 24 h, basal, primary screen (AID 1089); conditions: higher = more signal, called active from +8 up or from −8 down;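 further: growth of clinical yeast isolate S. cerevisiae YJM 789 seeded 1000 cells per well; test concentration not given here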
[13] = S. pombe growth modifiers, basal conditions – strain 972, OD600, 24 h, no modulator, primary screen (AID 1090);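 further: basal condition with compound alone and no growth modifier present; test concentration not given here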; conditions: S. pombe 972 growth, higher = more signal, called active from +8 up or from −8 down
[14] = budding yeast growth modifiers under rapamycin – strain BY4716, OD600, 96 h, primary screen (AID 1091); further: test concentration not given here; conditions: S. cerevisiae BY4716 + rapamycin, higher = more signal, called active from +8 up or from −8 down
[15] = molecular target: Torsin-1A-interacting protein 2 (Homo sapiens) (UniProt Q8NFQ8); assay: small molecules binding lysate-expressed LULL1 – cell lysate, human LULL1 lysate, 635/667 nm fluorescence, primary screen (AID 1092); conditions: small-molecule microarray, hLULL1 lysate binding, 635 nm fluorescence; higher = more signal;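 further: probe is lysate of COS7 cells overexpressing human LULL1; score merges per-feature 667 nm fluorescence with signal-to-noise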
Torsin-1A-interacting protein 2 (Homo sapiens), sequence (Q8NFQ8 whole entry, looked up): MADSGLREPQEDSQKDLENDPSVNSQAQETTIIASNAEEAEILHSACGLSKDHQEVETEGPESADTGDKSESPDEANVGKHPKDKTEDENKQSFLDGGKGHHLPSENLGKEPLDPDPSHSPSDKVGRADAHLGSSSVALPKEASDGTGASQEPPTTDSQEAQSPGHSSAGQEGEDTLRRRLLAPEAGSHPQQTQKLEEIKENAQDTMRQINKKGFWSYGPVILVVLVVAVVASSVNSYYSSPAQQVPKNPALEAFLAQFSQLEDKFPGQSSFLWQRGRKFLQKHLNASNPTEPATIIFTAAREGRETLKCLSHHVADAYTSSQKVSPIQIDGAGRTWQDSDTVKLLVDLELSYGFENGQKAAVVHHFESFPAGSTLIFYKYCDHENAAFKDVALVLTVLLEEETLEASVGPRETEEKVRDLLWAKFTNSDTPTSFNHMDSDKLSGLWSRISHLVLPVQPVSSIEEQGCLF

[16] = optical density change of DRC41 E. coli – strain DRC41, OD650, 24 h, E. coli filamentation project, primary screen (AID 1093);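 further: MC1000 strain lacking acrAB efflux and sulA so SOS filamentation is blocked; test concentration not given here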; conditions: E. coli DRC41 growth, higher = more signal, called active from +8 up or from −8 down
[17] = probe aLefty2 binding to arrayed compounds – biochemical, biotinylated probe, 635/667 nm fluorescence, primary screen (AID 1094); conditions: small-molecule microarray, higher = more signal;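 further: score merges spot fluorescence near 667 nm with spot signal-to-noise ratio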
[18] = test system: Noggin (protein binding on small-molecule microarray); assay: small molecules binding Noggin protein – biochemical, 635/667 nm fluorescence, primary screen (AID 1095); conditions: 635 nm fluorescence, higher = more signal;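 further: score merges 667 nm feature fluorescence with signal to noise over triplicate slides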
[19] = molecular target: Neurogenic locus notch homolog protein 3 (Homo sapiens) (UniProt Q9UM47); assay: small molecules binding NOTCH3 protein – biochemical, 635/667 nm fluorescence, primary screen (AID 1096); conditions: small-molecule microarray, 635 nm fluorescence, higher = more signal
[20] = probe aEGFR binding to arrayed compounds – biochemical, biotinylated probe, 635/667 nm fluorescence, primary screen (AID 1097); conditions: small-molecule microarray, higher = more signal;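 further: probe is a biotinylated anti-EGFR antibody binding compounds printed on slides; score combines fluorescence near 667 nm and signal to noise of each spot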

Compound	composite z-score [1]	composite z-score [2]	composite z-score [3]	composite z-score [4]	composite z-score [5]	composite z-score [6]	composite z-score [7]	z-score [8]	composite z-score [9]	composite z-score [10]	composite z-score [11]	z-score [12]	z-score [13]	z-score [14]	composite z-score [15]	z-score [16]	composite z-score [17]	composite z-score [18]	composite z-score [19]	composite z-score [20]
CO[C@]12C=C(Br)[C@@H](C[C@@H]1c1ccccc1)[C@@]1(CO1)C2=O	-0.407	0.215	-0.0336	0.229	0.308	-0.115	-0.356	-0.358 (inactive)	0.0254	0.0274	-0.167	-0.0474 (inactive)	-4.38 (inactive)	-0.208 (inactive)	-0.132	2.43 (inactive)	-0.2	0.706	0.243	-0.14
O=C1C2C=CC(C(O)Cc3ccccc3)N(Nc3ccc([N+](=O)[O-])cc3)C2C(=O)N1c1ccccc1 (stereo not given)	0.159	-0.0657	-0.06	0.699	1.15	1.83	1.33	1.19 (inactive)	0.638	0.413	0.623	-0.442 (inactive)	0.38 (inactive)	1.18 (inactive)	2.92	-0.209 (inactive)	0.232	0.278	0.864	0.268
C=CC[C@@]1(C(=O)N2CCOCC2)N=C(c2ccc(OCCCO)cc2)O[C@@H]1c1ccccc1	-0.487	1.2	-0.117	0.351	0.369	1.12	1.08	-1.36 (inactive)	-0.298	-0.712	0.142	0.509 (inactive)	-1.61 (inactive)	0.352 (inactive)	2.71	1.33 (inactive)	0.0634	-0.506	-1.35	-0.0728
CO[C@H]1COC(=O)CC=C[C@H](C)[C@@H](OC)COC(=O)[C@H](Cc2ccccc2)NC(=O)CC=C[C@@H]1C	-0.304	1.36	-0.167	-1.09	-1.79	-0.806	-1.09	-1.01 (inactive)	-0.463	0.0524	0.942	0.37 (inactive)	-0.623 (inactive)	0.725 (inactive)	-1.22	-0.145 (inactive)	-0.298	1.68	0.0612	-0.172
COC(=O)[C@H]1[C@@H]2COc3ccccc3[C@H]2N[C@H]1C(=O)OC	-0.241	-0.0479	-0.139	0.255	0.419	0.281	0.428	0.44 (inactive)	0.168	-0.189	0.213	-0.501 (inactive)	-8.98 (active)	0.265 (inactive)	0.584	0.694 (inactive)	0.0111	0.208	0.422	-0.152
CC(C)NC(=O)[C@@]1(Cc2ccccc2I)c2ccccc2C(=O)N(C2CCCCC2)[C@H]1c1ccc(CO)cc1	-0.107	0.072	0.0402	0.87	1.18	1.86	1.38	-2.62 (inactive)	1.38	0.0505	1.53	0.401 (inactive)	-2.09 (inactive)	-1.03 (inactive)	3.4	-0.432 (inactive)	0.261	0.128	1.14	0.0861
O=C1c2ccccc2[C@@]2(Cc3ccccc3N(CC(F)(F)F)C2=O)[C@H](c2ccc(CO)cc2)N1C1CCCCC1	-0.2	0.438	-0.0199	0.354	0.455	0.492	1.47	-0.555 (inactive)	-0.415	-0.0618	0.778	0.315 (inactive)	-0.958 (inactive)	-1.99 (inactive)	1.08	0.825 (inactive)	0.0598	1.05	0.601	0.0376
C=CCNC(=O)[C@H]1[C@@H]2C(=O)O[C@@H](c3ccccc3)[C@@H](c3ccccc3)N2[C@@H](c2ccccc2OCCO)[C@]12C(=O)N(C(=O)OCCOC)c1ccc(C#CCC(C(=O)OC)C(=O)OC)cc12	-0.257	0.864	0.0556	0.408	1.34	1.47	1.22	-0.678 (inactive)	0.336	0.276	1.55	0.759 (inactive)	-1.68 (inactive)	5.51 (inactive)	2.97	3.27 (inactive)	0.0757	1.15	1.03	0.0343
COCCCNC(=O)[C@@H]1c2ccccc2C(=O)N(CC23CC4CC(CC(C4)C2)C3)[C@H]1c1ccc(CO)cc1	0.621	0.173	0.177	0.325	1.46	-0.0557	1.1	-2.03 (inactive)	0.327	0.0053	1.49	0.4 (inactive)	-1.02 (inactive)	0.182 (inactive)	1.56	-0.494 (inactive)	0.242	0.39	0.588	0.135
COC(=O)[C@@]1(Cc2ccccc2N=[N+]=[N-])N=C(c2ccc(OCCCO)cc2)O[C@H]1c1ccccc1CN=[N+]=[N-]	0.413	0.378	-0.0899	-0.136	0.0109	1.12	1.29	-1.38 (inactive)	0.69	0.0053	1.41	0.653 (inactive)	-1.3 (inactive)	28.5 (active)	2.6	0.255 (inactive)	0.0641	0.836	0.041	-0.114
